101 compounds from PubChem BioAssay AID651812 (National Center for Advancing Translational Sciences (NCATS), 2012) can be followed below.

Hit rate of the full screen: of about 2,100 compounds, about 650 (31%) were called active. Another 16% or so got no clear call; they are omitted. The call rests on the fitted dose curve; in most records, active means well fitted inhibition curve with a large enough effect; inconclusive means small, poorly fitted or top-dose-only effect; inactive means flat fitted curve, though single readings scatter. This is one part of the list. Where a call stands in place of a potency, no number is given.
Potency means the concentration at half of the fitted maximal effect.

The nature of this assay: qHTS for inhibitors of Vif-A3G interactions: Cherry picks. Further: nearly all actives have a fitted effect of over 80% in size. To be noted: HeLa A3G-eYFP + Vif (tagged APOBEC3G with the HIV-1 protein that degrades it), 24 h; Potency: eYFP fluorescence increase; series mostly up to 36.9 µM. The method in brief: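 Cherry-picked compounds tested at several concentrations on A3G-eYFP/Vif HeLa cells for 24 hours; loss of Vif-driven degradation read as eYFP fluorescence by cytometric plate imaging, 488 nm excitation, 500-530 nm emission.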
(In general: In qHTS, concentration-response curves come from the screen itself.)
`Cc1cc(N(C)C)c(C)cc1/C=C/c1ccnc2ccccc12`: the Potency was 20.6 µM (active).

Take `COC(=O)c1sc2cc([N+](=O)[O-])cc(SCC(C)C)c2c1N`: the Potency is 16.4 µM (active).

In the case of `Clc1ccsc1-c1csc(-c2cccnc2)n1`, the Potency result was “inactive”.

For `CCCOc1ccc(C(=O)Nc2cccc(NC(=O)c3ccc(Cl)cc3Cl)c2)cc1`, the Potency was 10.3 µM (active).

`Cc1c(N=C2N=C(NC(=O)c3cccs3)c3ccccc32)c(=O)n(-c2ccccc2)n1C`: the Potency is 14 µM (active).

As for `CCOc1ccccc1Nc1nnc(-c2cc3cc(Cl)ccc3oc2=O)s1`, the Potency result is “inactive”.

Consider `COc1ccccc1N1C(=O)C(Cl)=C(Nc2ccccc2O)C1=O`, for which the Potency was 16.4 µM (active).

With `Cc1ccc(C)c(Cn2c(=O)n(CCCC(=O)NCc3ccco3)c(=O)c3sccc32)c1`, the Potency entry is “inactive”.

For the compound `CC1(C(=O)Nc2ccc3c(c2)OCO3)Cc2c(-c3ccccc3)ccnc2O1` (stereo unspecified), the Potency result is “inactive”.

For `C=CCOc1ccc2nc(NC(=O)OC)[nH]c2c1`, the Potency result was “inactive”.

Turning to `CCN(CC)C(=O)Cn1c(=O)n(-c2ccccc2)c(=O)c2c3c(sc21)CCC3`, the Potency entry is “inactive”.

As for `N#C/C(=C/c1ccc(N2CCCCCC2)o1)c1ccc(Cl)cc1`, the Potency is 0.651 µM (active).

For the compound `Cc1cc(N2CCN(Cc3cn(C)nc3-c3ccccc3F)CC2)cc(C)n1`, the Potency result was “inactive”.

Regarding `CC(CC(=O)Nc1ccc2c(c1)c(=O)n(C)n2-c1ccccc1F)c1ccccc1` (stereo unspecified), the Potency result was “inactive”.

Take `COc1cc(/C=C2\SC(=Nc3cccnc3)NC2=O)cc(OC)c1OC`: the Potency result is “inactive”.

On to `N#CC1=C(N)Oc2cc(N)ccc2C1c1cccc(F)c1` (stereo unspecified), for which the Potency entry is “inactive”.

For the compound `O=c1c[n+]([O-])c2ccccc2n1OCc1c(F)cccc1F`, the Potency entry was “inactive”.

With `COc1ccc(C(=O)Nc2sc3c(c2C#N)CCN(C(C)=O)C3)cc1`, the Potency result is “inactive”.

Consider `Cc1sc2ncn(CC(=O)NCc3ccccc3)c(=O)c2c1C`, for which the Potency entry was “inactive”.

As for `CC1=NN(c2ccccc2)C(=O)/C1=C/C=C/c1ccccc1`, the Potency entry is “inactive”.

With `CC(C)n1cc(/C=C/c2cc[n+](C)cc2)c2ccccc21`, the Potency is 0.25 µM (active).

For the compound `N#Cc1c(C(F)(F)F)cc(-c2ccco2)nc1SCc1ccccn1`, the Potency is 16.4 µM (active).

`N#Cc1c(-c2ccc(F)cc2)c(-c2ccc(F)cc2)nn(CCO)c1=O`: the Potency is 12.5 µM (active).

Regarding `CCOCCC(=O)Nc1ccc2c(c1)c(=O)n(C)n2C/C=C/c1ccccc1`, the Potency result was “inactive”.

As to `Cc1cc(-c2nc(C)c(C(=O)NN)s2)no1`, the Potency result was “inactive”.

Consider `Nc1c(C(=O)c2ccc(Cl)cc2)sc2nc3c(cc12)CCC3`, for which the Potency was 18.4 µM (active).

In the case of `O=C(/C=C/c1ccc(Cl)cc1)c1ccc([N+](=O)[O-])o1`, the Potency result was “inactive”.

With `O=C(NC(=S)N1CCN(c2ccccn2)CC1)c1ccccc1`, the Potency result was “inactive”.

For the compound `COc1cccc(NC(=O)Nc2nc(-c3ccc(OC)c(OC)c3)cs2)c1`, the Potency entry is “inactive”.

For the compound `CC(=O)Nc1cccc(-c2ccnc3c2CC(C)(C(=O)NCc2ccccc2)O3)c1` (stereo unspecified), the Potency result is “inactive”.

With `COc1ccccc1NS(=O)(=O)c1cc([N+](=O)[O-])ccc1N/N=C/c1sc(N2CCOCC2)nc1-c1ccccc1`, the Potency was 2.06 µM (active).

As to `O=C(Cn1ncc(Cl)c(Cl)c1=O)NCC1CCCCC1`, the Potency result was “inactive”.

With `COc1cccc(/C=N/n2c(C3CCCCC3)n[nH]c2=S)c1O`, the Potency result is “inactive”.

On to `CCN(CC)c1ccc(/C=N/NC(=S)NC)c(O)c1`, for which the Potency entry is “inactive”.

For `S=C(Nc1ccccc1)N1CCn2c1nc1ccccc12`, the Potency entry was “inactive”.

Turning to `O=C(CSc1n[nH]c(-c2ccccn2)n1)Nc1ccc(Cl)cc1`, the Potency entry is “inactive”.

Turning to `COc1ccccc1N1CCN(C(=O)c2cc(=O)c3cc(C)ccc3o2)CC1`, the Potency entry is “inactive”.

Regarding `COc1cc(OC)c(/C=C/c2ccc3ccccc3[n+]2C)c(OC)c1`, the Potency is 10.3 µM (active).

With `CCOC(=O)C1=C(Cc2ccc(F)cc2)C(=O)c2ccccc2C1=O`, the Potency was 20.6 µM (active).

On to `COCCNC(=O)C(=O)Nc1ccc2c(c1)N(S(=O)(=O)c1cccs1)CCC2`, for which the Potency result was “inactive”.

For `COc1cc2nc(/C=C/c3ccc(N(C)C)cc3)sc2cc1SC`, the Potency is 16.4 µM (active).

In the case of `COc1ccccc1-c1noc(-c2ccc(NCc3ccco3)c([N+](=O)[O-])c2)n1`, the Potency was 23.1 µM (active).

As to `NC(=O)C1CCN(c2nc3ccccc3nc2NS(=O)(=O)c2ccc(Br)cc2)CC1`, the Potency entry is “inactive”.

On to `CC(=O)c1cc(NC(=O)c2ccc(Cl)cc2)c(=O)oc1/C=C/N(C)C`, for which the Potency was 11.2 µM (active).

Regarding `CC(C)n1c(O)c(N=Nc2ccc(Cl)nn2)c2ccccc21`, the Potency is 16.4 µM (active).

As for `N#C/C=C/N1CCN(C(=O)c2ccco2)CC1`, the Potency entry was “inactive”.

On to `Cc1ccc(NC(=S)NC(=O)c2ccc(F)cc2)cc1S(=O)(=O)Nc1cccc(Cl)c1`, for which the Potency entry was “inactive”.

Regarding `O=C(c1ccccc1)C(CN1CCCCC1)c1ccccc1` (stereo unspecified), the Potency result is “inactive”.

As to `O=c1[nH]c2ccccc2n2c(=S)[nH]nc12`, the Potency entry was “inactive”.

`CCC(=O)Nc1nc2ccc(NC(=O)c3cc(OC)c(OC)c(OC)c3)cc2s1`: the Potency entry is “inactive”.

As to `COc1cc(C(=O)Nc2nnc(Cc3ccccc3)s2)cc(OC)c1OC`, the Potency entry was “inactive”.

For the compound `CC(C)N1CCc2c(sc(NC(=O)c3cc4cc([N+](=O)[O-])ccc4s3)c2C(N)=O)C1`, the Potency entry is “inactive”.

Regarding `O=C(N/N=C/c1cccc2ccccc12)c1cc2ccccc2o1`, the Potency result is “inactive”.

Regarding `c1ccc(N=Nc2ccc3cccccc2-3)cc1`, the Potency entry was “inactive”.

Turning to `Cc1cc(NC(=O)CSc2nc3c(C)cccc3cc2C#N)no1`, the Potency is 20.6 µM (active).

Turning to `N#C/C(N=Nc1ccccc1O)=N\Nc1ccccc1O`, the Potency was 14.6 µM (active).

Turning to `Fc1ccc(-c2cnn3c(-c4cccs4)ccnc23)cc1`, the Potency is 12.5 µM (active).

On to `CC1(C(=O)NCc2ccccc2)Cc2c(-c3cccc(C(N)=O)c3)ccnc2O1` (stereo unspecified), for which the Potency result is “inactive”.

As for `COc1ccc(C)cc1NCc1cc(=O)oc2cc(-c3ccccc3)c(O)cc12`, the Potency result was “inactive”.

Turning to `CCN(CC)c1ccc2cc(-c3nnc(-c4ccccc4)o3)c(=O)oc2c1`, the Potency is 0.627 µM (active).

Consider `COc1ccc2oc(-c3ccccc3[N+](=O)[O-])cc(=O)c2c1`, for which the Potency result was “inactive”.

For the compound `COc1ccccc1N1CCN(C(=O)c2cc(=O)c3cc(C)cc(C)c3o2)CC1`, the Potency entry was “inactive”.

`Cc1c(C(=O)N/N=C/C(C)C)[nH]c2c([N+](=O)[O-])cccc12`: the Potency entry is “inactive”.

As to `COc1ccc(C(=O)NC(=S)NCc2cccnc2)cc1Cl`, the Potency entry was “inactive”.

As to `C[C@]12CCC[C@H](O1)c1c(cc3c(c1O)C(=O)c1c(O)cc(O)cc1C3=O)O2`, the Potency is 13 µM (active).

As to `Cc1cc(C)c2nccc(/C=C/c3ccc(N(C)C)cc3)c2c1`, the Potency was 16.4 µM (active).

For the compound `CC(=Nc1ccccc1)C1=C(O)C(Cc2ccccc2)NC1=O` (stereo unspecified), the Potency entry was “inactive”.

On to `CN(C)c1ccc(/C=C2\NC(=S)N(Cc3ccccc3)C2=O)cc1`, for which the Potency is 9.94 µM (active).

`CCS(=O)(=O)C1=NN2C(=N)/C(=C\c3ccc(SCc4ccco4)o3)C(=O)N=C2S1`: the Potency result is “inactive”.

Take `Clc1ccc(/C=N/NC2=Nc3cccc4cccc2c34)cc1`: the Potency was 18.4 µM (active).

Regarding `COCCOC(=O)c1[nH]c2c(c1C)C(=O)CC(c1ccccc1)C2` (stereo unspecified), the Potency entry was “inactive”.

For `Cc1ccc(-c2nc3ncccc3o2)cc1NC(=O)c1ccc([N+](=O)[O-])o1`, the Potency result was “inactive”.

In the case of `Cc1ccc2nccc(/C=C/c3ccc(N(C)C)cc3)c2c1`, the Potency was 16.4 µM (active).

As to `Cc1ccc(N=C2NC(=O)/C(=C/c3cn(C)c4ccccc34)S2)cc1C`, the Potency was 17.7 µM (active).

On to `CC(=O)c1cccc(-c2ccnc3c2CC(C(=O)NCc2ccco2)O3)c1` (stereo unspecified), for which the Potency entry was “inactive”.

As to `COc1cccc(/C(O)=C/c2nc3ccc(C(=O)NCCc4cccc(C)c4)cc3[nH]c2=O)c1`, the Potency is 11.6 µM (active).

`O=C1OCC2=C1C(c1ccc3c(c1)OCO3)c1cc3c(cc1O2)OCO3` (stereo unspecified): the Potency result is “inactive”.

`Cc1ccc(Cn2c(SCc3ccc(C(=O)NC4CCCC4)cc3)nc3ccncc32)cc1`: the Potency entry was “inactive”.

For the compound `Cc1cc([N+](=O)[O-])ccc1-c1ccc(/C=N/NC(=O)c2ccc(Br)o2)o1`, the Potency was 16.4 µM (active).

As to `Cc1cc2nc3c(=O)n(C4CCCCC4)c(=O)[nH]c3nc2cc1N`, the Potency was 16.4 µM (active).

Turning to `COc1cccc(Cn2c(-c3nonc3N)nc3ccccc32)c1`, the Potency entry was “inactive”.

`CCCCn1c(N)c(N(CCC(C)C)C(=O)c2ccc([N+](=O)[O-])o2)c(=O)[nH]c1=O`: the Potency result was “inactive”.

For the compound `Oc1ccccc1-c1nc(NCc2ccccc2)c2ccccc2n1`, the Potency was 20.6 µM (active).

On to `Cn1cccc1/C=C1\SC(=O)N(c2ccc(O)cc2)C1=O`, for which the Potency was 20.6 µM (active).

`O=C1/C(=C/c2ccccc2)CN(C(=O)CCN2CCOCC2)C/C1=C\c1ccccc1`: the Potency entry is “inactive”.

For the compound `CC1CC(=O)C2=C(C1)OC(N)=C(C#N)C2c1coc2ccccc2c1=O` (stereo unspecified), the Potency was 23.1 µM (active).

For the compound `Cc1ccc(S(=O)(=O)N2CCCCC2CCNC(=O)C(=O)NCc2ccco2)cc1` (stereo unspecified), the Potency entry was “inactive”.

As to `N#CC1=C(N)Oc2cc(N)ccc2C1c1ccc(F)cc1F` (stereo unspecified), the Potency is 18.4 µM (active).

Consider `CN(C)c1ccc(/C=C/c2ccnc3c(Cl)ccc(Cl)c23)cc1`, for which the Potency was 9.2 µM (active).

Consider `Cn1c(-c2ccccc2)cc2c3no[n+]([O-])c3ccc21`, for which the Potency result is “inactive”.

`CCOC(=O)c1ccc(NC(=S)Nc2cccc(C)n2)cc1`: the Potency entry was “inactive”.

For the compound `Cc1sc2nc(CSCC(=O)Nc3ccccc3C#N)[nH]c(=O)c2c1C`, the Potency entry was “inactive”.

Regarding `CC1C/C(=N\NC(N)=S)c2cc(Cl)ccc2S1` (stereo unspecified), the Potency entry is “inactive”.

Take `CCOC(=O)c1[nH]c(C)c(C(=O)Nc2ccccc2F)c1C`: the Potency entry is “inactive”.

For the compound `Cc1ccc(-c2cc(-c3ccco3)c3c(N)c(C(=O)NN)oc3n2)cc1`, the Potency was 20.6 µM (active).

Consider `COc1ccc(/C=C/C(=O)c2ccc([N+](=O)[O-])o2)cc1`, for which the Potency entry was “inactive”.

On to `COc1cc(C(=O)N2CC(=O)Nc3ccccc32)cc(OC)c1OC`, for which the Potency result is “inactive”.

On to `CCc1cc(/C=C/c2ccnc3ccccc23)ccc1N(C)C`, for which the Potency was 18.4 µM (active).

For the compound `CCN(C)c1ccc(/C=N\n2nnnc2N)cc1`, the Potency entry was “inactive”.

`Cc1cc(C)n(S(=O)(=O)/C=C/c2ccccc2)n1`: the Potency result is “inactive”.

Regarding `Oc1ccc(C=NNC(=S)Nc2ccc(F)cc2)c(O)c1`, the Potency result is “inactive”.
